# Sampled rows, rich in hits. Any-hit rate of the full collection: about 11%.
# PLK1 PBD inh – blocks phosphopeptide binding to human PLK1 polo-box domain. Potency, µM, for inactives: max response, negative = inhibition, hits mostly inhibitors. 2.8% of 360,000 active. Plk1 PBD binding of FITC phosphopeptide, fluorescence polarization. AID 720504; further: series mostly up to about 57 µM; on the % scale 0 is the no-effect control and ±100 the full control effect; nearly all actives have a fitted effect of over 65% in size
# Target sequence (P53350 whole entry, looked up, the tested form may be a part): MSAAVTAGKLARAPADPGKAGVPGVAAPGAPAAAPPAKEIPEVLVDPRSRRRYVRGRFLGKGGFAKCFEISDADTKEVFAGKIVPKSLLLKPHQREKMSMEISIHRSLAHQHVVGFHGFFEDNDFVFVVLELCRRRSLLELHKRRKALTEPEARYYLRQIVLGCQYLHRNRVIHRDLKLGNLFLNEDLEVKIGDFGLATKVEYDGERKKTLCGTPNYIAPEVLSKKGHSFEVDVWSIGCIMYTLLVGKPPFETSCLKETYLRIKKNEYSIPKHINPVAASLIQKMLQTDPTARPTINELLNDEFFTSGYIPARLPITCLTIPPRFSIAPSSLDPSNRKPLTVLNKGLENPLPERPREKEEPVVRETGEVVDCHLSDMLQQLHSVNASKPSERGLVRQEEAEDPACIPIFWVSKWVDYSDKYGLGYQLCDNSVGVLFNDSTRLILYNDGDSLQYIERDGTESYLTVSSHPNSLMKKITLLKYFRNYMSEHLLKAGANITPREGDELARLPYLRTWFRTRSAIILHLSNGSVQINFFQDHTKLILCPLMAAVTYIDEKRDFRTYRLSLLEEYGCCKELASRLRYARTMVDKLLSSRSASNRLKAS
# G9a inh – blocks human histone lysine methyltransferase G9a; Potency, µM (highest dose often 102 µM), for the others: at the top dose activity, negative = inhibition, hits mostly inhibitors; AID 504332; 8.8% of 350,000 active; G9a H3K9 monomethylation, AlphaScreen, 2 h; further: on the % scale 0 is the no-effect control and ±100 the full control effect; nearly all actives have a fitted effect of over 75% in size
#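 AlphaScreen detection with an anti-monomethyl H3K9 antibody quantified product after a 2 h room-temperature reaction containing 500 nM biotinylated H3K9 peptide, 20 µM SAM and 20 nM enzyme, which had been preincubated 15 min with compound.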
# JMJD2A Tudor – blocks the human JMJD2A Tudor domain; O75164; AlphaScreen JMJD2A-Tudor / H3K4me3 peptide binding; Potency, µM (series often up to 114 µM), without a hit: at the top dose activity change, negative = inhibition, most hits filed as inhibitors; 4.4% of 390,000 active; AID 504339; further: on the % scale 0 is the no-effect control and ±100 the full control effect; nearly all actives have a fitted effect of over 50% in size
# HP1b chromo inh – HP1-beta chromodomain-methylated histone interaction inhibition; 0.56% of 390,000 active; Potency, µM (highest dose often 114 µM), inactives show at the highest dose activity change, negative = inhibition, most hits filed as inhibitors; P83916; AlphaScreen HP1-beta / biotin-H3K9me3 peptide binding; AID 540317; further: nearly all actives have a fitted effect of over 70% in size
#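 HP1-beta protein (50 nM final) preincubated 30 min at room temperature with biotinylated H3(1-18)K9me3 peptide (50 nM) in PBS pH 7.4, 0.01% Tween-20, then compound added for 30 min. AlphaScreen streptavidin donor/nickel chelate acceptor beads (10 ug/mL final), 30 min dark, luminescence read.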
# VDR inhibitor – vitamin D3 receptor (human) inhibition. VDR-SRC2-3 peptide fluorescence polarization, 2 h. 0.93% of 400,000 active. Potency, µM, for the others: max response, negative = inhibition, hits mostly inhibitors. AID 504847; further: on the % scale 0 is the no-effect control and ±100 the full control effect
#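 Reagent solutions, kept cold and dark, are dispensed first; compounds are then pinned in at 23 nl, plates briefly spun, and incubated 2 h at ambient temperature. Inhibition of VDR–SRC2-3 peptide binding is read by fluorescence polarization.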
# BAZ2B inh – BAZ2B (human) inhibition. Q9UIF8. AlphaScreen BAZ2B-H3K14Ac peptide displacement. Potency, µM (top dose mostly 114 µM), without a hit: top-dose activity change, negative = inhibition, usual class: inhibitors. 4.4% of 360,000 active; further: on the % scale 0 is the no-effect control and ±100 the full control effect; nearly all actives have a fitted effect of over 60% in size
#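 Complex of BAZ2B and biotin-H3K14Ac (50 nM apiece) forms over 30 min at RT, then faces library compounds up to 110 uM for another 30 min; AlphaScreen beads added, 20 min dark incubation, luminescence read.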
# * hit, by the source's call; ? = inconclusive; · = not tested or not shown; ! = repeats disagree; [ ] = remark or other dose. The call rests on the fitted dose curve; in most records, active means well fitted curve in the direction sought with a large enough effect; inconclusive means small, poorly fitted or top-dose-only effect, or another doubt; inactive means no such curve, though single readings can be large; an effect the other way counts as inactive or inconclusive. Potency means the concentration at half of the fitted maximal effect.
SMILES,PLK1 PBD inh,G9a inh,JMJD2A Tudor,HP1b chromo inh,VDR inhibitor,BAZ2B inh
CCN(CC)S(=O)(=O)c1ccc(C(=O)Nc2ccc(Cc3ccncc3)cc2)cc1,-18%,2%,-16%,23%,3%,-38%
O=S1(=O)CC(N2CCCC2)CN1Cc1cn(Cc2ccc(F)cc2)nn1 (configuration not stated),-14%,·,·,·,·,·
O=C(c1ccc(F)cc1)N1CCc2c([nH]c3ccccc23)C1c1ccc(Cl)cc1 (configuration not stated),·,?,?,0%[57 µM],10%,-29%
CC1CCCCC1NC(=O)c1cccc(NC2=NC3CS(=O)(=O)CC3S2)c1 (configuration not stated),-4%,23%,-10%,44%,-19%,-1%
CC(C)(C)NC(=O)NC(=O)CN1CCN(S(=O)(=O)c2ccccc2)CC1,-1%,6%,-20%,-2%,-14%,-16%
CN1C(=O)Cc2cc([S+](=O)([O-])N3CCN([S+](=O)([O-])c4c(F)cccc4F)CC3)ccc21,·,·,-27%,·,·,·
CC(C)CN1C(=O)CC(Sc2ccccc2C(=O)O)C1=O (configuration not stated),-7%,1.1µM*,-25%,46%,4%,-11%
COC(=O)c1c(NC(=O)/C=C/C(=O)O)sc(C)c1-c1ccc(C)cc1,-19%,?,-22%,11%,?,-25%
CCn1c(-c2cc3c(C(F)(F)F)nn(C)c3s2)n[nH]c1=S,-14%,5.6µM*,8.9µM*,-17%,-1%,-4%
CC(C)(C)NC(=O)CN(C(=O)CS(=O)CC(=O)Nc1ccc(F)cc1)c1ccccc1 (configuration not stated),-6%,50µM*,-16%,22%,17%,2%
COCCCn1cc(C(=O)c2cc(Br)ccc2O)cc(C#N)c1=O,-20%,2%[59 µM],-14%,19%,5%,-23%
Cn1cc([N+](=O)[O-])c(C(=O)Nc2sc3c(c2C#N)CCC3)n1,-2%,7%,-12%,31%,-9%,-30%
CCOc1ccc(C2NC(=O)NC(C)=C2C(=O)OCc2ccccc2)cc1 (configuration not stated),-10%,-12%[0.501 µM],-6%,13%,0%,4%
CCCOC(=O)c1c(NC(=O)C2C3C=CC(C3)C2C(=O)O)sc2c1CCC(C)C2 (configuration not stated),5.3µM*,8.9µM*,28µM*,?,?,?
O=C(NC(=O)c1ccccc1)Nc1ccc(-n2nc(C(F)(F)F)cc2C(F)(F)F)cc1,·,3%[59 µM],0%,47%,0%,-1%
COCCN(C(=O)COC(=O)CCc1ccccc1OC)c1c(N)n(Cc2ccccc2)c(=O)[nH]c1=O,-3%,13µM*,-30%,29%,-18%,-1%
Cc1cc(N=Cc2c(O)ccc3ccccc23)no1,5.3µM*,1.1µM*,28µM*,-10%,2%,6%
COc1ccc(OC)c(/C(O)=C/C(=O)C(=O)Nc2ccccc2OC)c1,-1%,?,-35%,24%,3%,?
COc1ccc(CNC(=O)C2CCN(S(=O)(=O)c3cccc4nsnc34)CC2)cc1,7%,·,11%,56%,9%,1%
COc1ccccc1N1CCN(S(=O)(=O)c2cn(C)nc2C)CC1,4%,14%,-12%,30%,-4%,-14%
Cc1cc(=O)c(C(=O)O)cn1Nc1ccc(F)cc1,-5%,?,50µM*,-11%,4%,?
O=C(NCCc1c[nH]c2ccccc12)c1cc([N+](=O)[O-])cc([N+](=O)[O-])c1,-8%,10µM*,-24%,30%,11%,-3%
Cc1cc(C)n(CC(O)CN2c3ccccc3Sc3ccccc32)n1 (configuration not stated),-6%,?,32µM*,-37%,-21%,50µM*
Cc1ccc(NC(=O)c2cc3nc(-c4ccc5c(c4)OCO5)cc(C(F)(F)F)n3n2)cc1Cl,·,8%[59 µM],2%,34%,-7%,-15%
CC(C)c1ccccc1NC(=O)C1CCCN(C(=O)c2ccc(Cl)cc2)C1 (configuration not stated),2%,0%,-9%,20%,5%,2%
SMILES,PLK1 PBD inh,G9a inh,JMJD2A Tudor,HP1b chromo inh,VDR inhibitor,BAZ2B inh
CC1CCCN(C(=O)CNC(=O)c2ccco2)C1 (configuration not stated),-14%,22%,-10%,28%,39%,-19%
COc1cc2[nH]c(=O)n(Cc3ccc(C(=O)NCCCN4CCN(C)CC4)cc3)c(=O)c2cc1OC,-7%,-13%,-25%,-3%,-6%,1%
Cc1ccc2oc(C(=O)N3CCC(O)(c4ccccc4)CC3)c(C)c2c1,-5%,·,-18%,18%,0%,?
CCCN(CCC)C1CC(=O)N(Cc2ccccc2)C1=O (configuration not stated),-14%,25µM*,-15%,66%,-2%,-22%
O=C(/C(C=Nc1cccc(C(F)(F)F)c1)=C(/O)c1ccco1)C(F)(F)F,-14%,?,-14%,32%,-11%,?
CC(=O)n1c(=O)c2ccccc2c(=O)n1-c1ccccc1,13µM*,-45%,4%,30%,?,1%
Nc1ccccc1CCc1ccccc1N,-15%,·,·,·,·,·
Cc1ccc(-c2nnn(CC(=O)N(c3cccc(O)c3)C(C(=O)NC(C)(C)C)c3cccs3)n2)o1 (configuration not stated),-9%,45µM*,-20%,5%,-1%,1%
NCCc1nnc(SCC(=O)Nc2cccc(Cl)c2)o1,-17%,50µM*,-22%,15%,-3%,?
COc1ccc(C2CC(=O)Oc3c(C(CCN4CCCC(C)C4)c4ccc(N(C)C)cc4)c(OC)cc(OC)c32)cc1 (configuration not stated),-3%,-120%[59 µM],14µM*,14µM*,-6%,14µM*
O=c1[nH]c(S)nc2sc3c(c12)CCCC3,?,1µM*,25µM*,0%,-27%,?
O=C(CN1CCN(Cc2ccc(F)cc2Cl)C1=O)NCCc1ccccc1,2%,?,-30%,26%,10%,12%
Cc1cc(C)cc(NC2=C(c3ccccc3)C(=O)c3ccccc32)c1,·,8.9µM*,13µM*,?,8%,13µM*
COC(=O)Nc1sc2c(c1C(N)=O)CCC(C)C2 (configuration not stated),?,14µM*,-23%,10%,-11%,-20%
C=CC[n+]1c(C)csc1Nc1cccc(Br)c1,2%,32µM*,?,?,1%,·
COC(=O)[C@]12CCCCC=C1N(Cc1ccccc1)C(=O)[C@H](CC(=O)N1CCSCC1)C2,-6%,·,·,·,·,·
COc1cc(/C=N/NC(=O)C(Cc2c[nH]c3ccccc23)NC(=O)OCC(C)C)cc([N+](=O)[O-])c1O (configuration not stated),-2%,?,?,-30%,-11%,50µM*
O=[N+]([O-])c1cc([N+](=O)[O-])c(Oc2c(Cl)cccc2Cl)cc1NN1CCCCC1,-14%,25µM*,?,?,4%,?

# Screens from PubChem BioAssay.
